{
  "source": "PubChem BioAssay",
  "data": [
    {"target": "Carbonic anhydrase 2 (Homo sapiens) (UniProt P00918)", "experiment": "CAII small-molecule binders, profiling panel, biochemical, small-molecule microarray, Alexa647-labelled CAII (AID 1122)", "conditions": "CAII-A647 binding fluorescence, higher = more signal", "values": [
      {"compound": "CC(C)CON=C1C[C@@H](O)[C@@H](O)[C@@H]2[C@@H]3C(=O)N(C[C@@H]4CCCO4)C(=O)[C@@H]3CC[C@H]12", "composite z-score": 0.0765},
      {"compound": "CCN1C(=O)[C@H]2[C@H]3[C@H](O)[C@H](O)CC(=NO[C@@H]4O[C@H](CO)[C@@H](O)[C@H](O)[C@H]4O)[C@@H]3CC[C@H]2C1=O", "composite z-score": -0.12},
      {"compound": "COc1ccc(-c2ccc3c(n2)CCCN3CC(O)CN2CCCc3nc(C)c(C)cc32)cc1", "note": "(stereo not given)", "composite z-score": 0.741},
      {"compound": "CO[C@H]1O[C@H](CO)[C@@H](OC(=O)Nc2ccc3c(c2)OCO3)[C@H](OC(=O)Nc2ccccc2-c2ccccc2)[C@@H]1OC(=O)Nc1ccccc1-c1ccccc1", "composite z-score": 0.543},
      {"compound": "COC(=O)CC1OC1[C@H](C)[C@@H](OC)C(C)C", "note": "(stereo not given in full)", "composite z-score": 0.232},
      {"compound": "CO[C@@H]1COC(=O)CC=C[C@@H](C)[C@@H]2C=C[C@H](O)[C@@H](COC(=O)[C@H](C)NC(=O)CC=C[C@H]1C)O2", "composite z-score": -0.455},
      {"compound": "N#Cc1ccc(NN2C(C(O)c3cc(C(F)(F)F)cc(C(F)(F)F)c3)C=CC3C(=O)N(c4ccccc4)C(=O)C32)cc1", "note": "(stereo not given)", "composite z-score": 0.612},
      {"compound": "CCOC(=O)NN=C1C[C@@H](O)[C@@H](O)[C@@H]2[C@@H]3C(=O)N(C[C@@H]4CCCO4)C(=O)[C@@H]3CC[C@@H]12", "composite z-score": 0.0815},
      {"compound": "COCCOC(=O)N1C(=O)[C@@]2(c3cc(C#CC4(O)CCCCCC4)ccc31)[C@H](C(=O)N1CCN(c3ncccn3)CC1)[C@H]1C(=O)O[C@H](c3ccccc3)[C@H](c3ccccc3)N1[C@@H]2c1ccc(OCCO)cc1", "composite z-score": 0.375},
      {"compound": "C=CC[C@]1(C(=O)NCc2ccccc2)N=C(c2ccc(OCCCO)cc2)O[C@H]1c1ccccc1", "composite z-score": 0.69},
      {"compound": "COc1ccc(O[C@H]2C=C[C@@H](c3ccccc3)O[C@@H]2COC(=O)CCC(C)=NOC(C)CN2CCCCc3nc(C)c(C)cc32)cc1", "note": "(stereo not given in full)", "composite z-score": 0.456},
      {"compound": "CO[C@@H]1COC(=O)CC=C[C@@H](C)[C@@H]2C=C[C@@H](O)[C@@H](COC(=O)CC=C[C@H]1C)O2", "composite z-score": -0.235},
      {"compound": "CCOC(=O)[C@H](Cc1ccccc1)NC(=O)CCC1CC(OC(=O)NCCc2ccc(F)cc2)CC2(CCCC(COC(=O)NCC(c3ccccc3)c3ccccc3)O2)O1", "note": "(stereo not given in full)", "composite z-score": 0.16},
      {"compound": "C[C@H]1CC[C@@H](C(=O)O)N[C@@H]1c1ccc(C#CCN(C)C)cc1", "composite z-score": 0.37},
      {"compound": "O=C1NC(=O)C2C1C=CC(C(O)Cc1ccccc1)N2Nc1ccccn1", "note": "(stereo not given)", "composite z-score": 0.865},
      {"compound": "CCOC(=O)CCN1C(=O)[C@H]2[C@H]3[C@H](O)[C@H](O)CC(=NOC[C@@H](O)COCc4ccco4)[C@@H]3CC[C@H]2C1=O", "composite z-score": 0.214},
      {"compound": "CC(C)(C)N1C(=O)[C@H]2[C@H]3[C@H](O)[C@H](O)CC(=NOCc4ccccc4)[C@@H]3CC[C@H]2C1=O", "composite z-score": 0.675},
      {"compound": "COC(=O)[C@@]1(Cc2ccccc2)[C@H]2c3cc(C(=O)N4CCCC4)n(Cc4ccccn4)c3C[C@H]2CN1C(=O)c1ccccc1", "composite z-score": 0.834},
      {"compound": "C[C@@H](c1ccccc1)N1C(=O)[C@H]2[C@H]3[C@H](O)[C@H](O)CC(=NOC[C@@H](O)COCc4ccco4)[C@@H]3CC[C@H]2C1=O", "composite z-score": 0.279},
      {"compound": "COc1ccc(O[C@H]2C=C[C@@H](c3ccccc3)O[C@@H]2COC(=O)CCC(C)=NOCC[C@@H]2C=C[C@H](OC(C)=O)[C@@H](COC(C)=O)O2)cc1", "composite z-score": 0.654},
      {"compound": "O=C1[C@H]2[C@H]3[C@H](O)[C@H](O)CC(=NOC[C@@H](O)COCc4ccco4)[C@H]3CC[C@H]2C(=O)N1c1cccc(Oc2ccccc2)c1", "composite z-score": 0.364},
      {"compound": "COC(=O)CC=C[C@@H](C)[C@@H](C=NO[C@@H](C)c1cc(-c2c(C)cc(C)cc2C)no1)OC", "composite z-score": -0.604},
      {"compound": "COc1ccc(COC(=O)NN=C2C[C@@H](O)[C@@H](O)[C@@H]3[C@@H]4C(=O)N(Cc5ccc6c(c5)OCO6)C(=O)[C@@H]4CC[C@@H]23)cc1", "composite z-score": -0.244},
      {"compound": "C[C@@H]1CCC2C(=O)N(Cc3ccccc3)C[C@@H](O)CN2[C@H]1c1ccc(Br)cc1", "note": "(stereo not given in full)", "composite z-score": 0.375}
    ]},
    {"system": "not listed separately", "experiment": "COS7 lysate on small-molecule microarray, probe aHis, 635 nm (AID 1123);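 further: z-score combines 667nm fluorescence intensity with signal-to-noise per printed compound spot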", "conditions": "COS7 cell lysate, fluorescence, higher = more signal", "values": [
      {"compound": "COC(=O)[C@H](C)NC(=O)CCC1CC(OC(=O)NCCc2ccc(F)cc2)CC2(CCCC(COC(=O)NCCc3ccc(Cl)cc3)O2)O1", "note": "(stereo not given in full)", "composite z-score": 0.925},
      {"compound": "C=COC[C@H]1CN2[C@@H](CC[C@@H](C)[C@@H]2c2ccc(Br)cc2)C(=O)O1", "composite z-score": 0.807},
      {"compound": "CN1C(=O)C2C=CC(C(O)c3ccc(Br)cc3)N(N(c3ccccc3)c3ccccc3)C2C1=O", "note": "(stereo not given)", "composite z-score": 1.04},
      {"compound": "COC(=O)[C@H](C)NC(=O)[C@@H](C)CO", "composite z-score": 1.15},
      {"compound": "O=C1[C@H]2[C@H]3[C@H](O)[C@H](O)CC(=NOCc4ccccc4)[C@@H]3CC[C@H]2C(=O)N1Cc1ccccc1", "composite z-score": -0.256},
      {"compound": "CC(C)[C@@H](OCc1ccccc1)[C@H](C)C=NOC[C@@H](C)[C@H](OCc1ccccc1)C(C)C", "composite z-score": -0.393},
      {"compound": "CCOC(=O)[C@H](Cc1ccccc1)NC(=O)CCC1CC(OC(=O)NCc2ccc3c(c2)OCO3)CC2(CCCC(COC(=O)NCC3CCCCC3)O2)O1", "note": "(stereo not given in full)", "composite z-score": 0.575},
      {"compound": "COC(=O)[C@@H]1CC[C@H](C)[C@@H](c2ccc(C)cc2)N1C(=O)c1ccc(C=NOC[C@@H](O)COCc2ccco2)cc1", "composite z-score": -1.31},
      {"compound": "Cc1cc2c(nc1C)CCCN2CC(O)CN1CCN(C)CC1", "note": "(stereo not given)", "composite z-score": 0.387},
      {"compound": "C=C(CCCC)C(=O)CC[C@@H](OC(C)=O)c1cccc(OCCO)c1", "composite z-score": -0.022},
      {"compound": "CCOC(=O)[C@H](Cc1ccccc1)NC(=O)CCC1CC(OC(=O)NCc2ccc3c(c2)OCO3)CC2(CCCC(COC(=O)NCC(c3ccccc3)c3ccccc3)O2)O1", "note": "(stereo not given in full)", "composite z-score": 0.86},
      {"compound": "C#CCCCON=C1C[C@@H](O)[C@@H](O)[C@@H]2[C@@H]3C(=O)N(c4cccc(Oc5ccccc5)c4)C(=O)[C@@H]3CC[C@@H]12", "composite z-score": 1.77},
      {"compound": "CC(C)CON=C1C[C@@H](O)[C@@H](O)[C@@H]2[C@@H]3C(=O)N(C[C@@H]4CCCO4)C(=O)[C@@H]3CC[C@H]12", "composite z-score": 0.737},
      {"compound": "CCN1C(=O)[C@H]2[C@H]3[C@H](O)[C@H](O)CC(=NO[C@@H]4O[C@H](CO)[C@@H](O)[C@H](O)[C@H]4O)[C@@H]3CC[C@H]2C1=O", "composite z-score": -1.22},
      {"compound": "COc1ccc(-c2ccc3c(n2)CCCN3CC(O)CN2CCCc3nc(C)c(C)cc32)cc1", "note": "(stereo not given)", "composite z-score": 0.975},
      {"compound": "CO[C@H]1O[C@H](CO)[C@@H](OC(=O)Nc2ccc3c(c2)OCO3)[C@H](OC(=O)Nc2ccccc2-c2ccccc2)[C@@H]1OC(=O)Nc1ccccc1-c1ccccc1", "composite z-score": 2.08},
      {"compound": "COC(=O)CC1OC1[C@H](C)[C@@H](OC)C(C)C", "note": "(stereo not given in full)", "composite z-score": -0.64},
      {"compound": "CO[C@@H]1COC(=O)CC=C[C@@H](C)[C@@H]2C=C[C@H](O)[C@@H](COC(=O)[C@H](C)NC(=O)CC=C[C@H]1C)O2", "composite z-score": -1},
      {"compound": "N#Cc1ccc(NN2C(C(O)c3cc(C(F)(F)F)cc(C(F)(F)F)c3)C=CC3C(=O)N(c4ccccc4)C(=O)C32)cc1", "note": "(stereo not given)", "composite z-score": 2.82},
      {"compound": "CCOC(=O)NN=C1C[C@@H](O)[C@@H](O)[C@@H]2[C@@H]3C(=O)N(C[C@@H]4CCCO4)C(=O)[C@@H]3CC[C@@H]12", "composite z-score": 0.361},
      {"compound": "COCCOC(=O)N1C(=O)[C@@]2(c3cc(C#CC4(O)CCCCCC4)ccc31)[C@H](C(=O)N1CCN(c3ncccn3)CC1)[C@H]1C(=O)O[C@H](c3ccccc3)[C@H](c3ccccc3)N1[C@@H]2c1ccc(OCCO)cc1", "composite z-score": 0.714},
      {"compound": "C=CC[C@]1(C(=O)NCc2ccccc2)N=C(c2ccc(OCCCO)cc2)O[C@H]1c1ccccc1", "composite z-score": 2.65},
      {"compound": "COc1ccc(O[C@H]2C=C[C@@H](c3ccccc3)O[C@@H]2COC(=O)CCC(C)=NOC(C)CN2CCCCc3nc(C)c(C)cc32)cc1", "note": "(stereo not given in full)", "composite z-score": 0.121},
      {"compound": "CO[C@@H]1COC(=O)CC=C[C@@H](C)[C@@H]2C=C[C@@H](O)[C@@H](COC(=O)CC=C[C@H]1C)O2", "composite z-score": -0.635},
      {"compound": "CCOC(=O)[C@H](Cc1ccccc1)NC(=O)CCC1CC(OC(=O)NCCc2ccc(F)cc2)CC2(CCCC(COC(=O)NCC(c3ccccc3)c3ccccc3)O2)O1", "note": "(stereo not given in full)", "composite z-score": 1.04},
      {"compound": "C[C@H]1CC[C@@H](C(=O)O)N[C@@H]1c1ccc(C#CCN(C)C)cc1", "composite z-score": -0.144},
      {"compound": "O=C1NC(=O)C2C1C=CC(C(O)Cc1ccccc1)N2Nc1ccccn1", "note": "(stereo not given)", "composite z-score": 1.87},
      {"compound": "CCOC(=O)CCN1C(=O)[C@H]2[C@H]3[C@H](O)[C@H](O)CC(=NOC[C@@H](O)COCc4ccco4)[C@@H]3CC[C@H]2C1=O", "composite z-score": 0.171},
      {"compound": "CC(C)(C)N1C(=O)[C@H]2[C@H]3[C@H](O)[C@H](O)CC(=NOCc4ccccc4)[C@@H]3CC[C@H]2C1=O", "composite z-score": 0.384},
      {"compound": "COC(=O)[C@@]1(Cc2ccccc2)[C@H]2c3cc(C(=O)N4CCCC4)n(Cc4ccccn4)c3C[C@H]2CN1C(=O)c1ccccc1", "composite z-score": 3.44},
      {"compound": "C[C@@H](c1ccccc1)N1C(=O)[C@H]2[C@H]3[C@H](O)[C@H](O)CC(=NOC[C@@H](O)COCc4ccco4)[C@@H]3CC[C@H]2C1=O", "composite z-score": -0.359},
      {"compound": "COc1ccc(O[C@H]2C=C[C@@H](c3ccccc3)O[C@@H]2COC(=O)CCC(C)=NOCC[C@@H]2C=C[C@H](OC(C)=O)[C@@H](COC(C)=O)O2)cc1", "composite z-score": 0.938},
      {"compound": "O=C1[C@H]2[C@H]3[C@H](O)[C@H](O)CC(=NOC[C@@H](O)COCc4ccco4)[C@H]3CC[C@H]2C(=O)N1c1cccc(Oc2ccccc2)c1", "composite z-score": -0.607},
      {"compound": "COC(=O)CC=C[C@@H](C)[C@@H](C=NO[C@@H](C)c1cc(-c2c(C)cc(C)cc2C)no1)OC", "composite z-score": -0.556},
      {"compound": "COc1ccc(COC(=O)NN=C2C[C@@H](O)[C@@H](O)[C@@H]3[C@@H]4C(=O)N(Cc5ccc6c(c5)OCO6)C(=O)[C@@H]4CC[C@@H]23)cc1", "composite z-score": 0.115},
      {"compound": "C[C@@H]1CCC2C(=O)N(Cc3ccccc3)C[C@@H](O)CN2[C@H]1c1ccc(Br)cc1", "note": "(stereo not given in full)", "composite z-score": 0.669}
    ]}
  ]
}
